Rab9 prom act – activators of Rab9 promoter. Huh7 Rab9 promoter-luciferase reporter, luminescence, 24 h. Potency, µM (highest dose often 9.22 µM), for the others: at the highest dose activation, negative = inhibition, actives largely listed as activators. 320,000 tested, 2.8% active. AID 485297; note: % of control where 0% means no effect; nearly all actives have a fitted effect of over 60% in size
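Cell-based reporter: Huh7 stable for Rab9 promoter-driven luciferase, plated in reduced-serum medium with 10% FBS at 1500 cells/well, compound-treated 24 h at 37 °C, luminescence read after 10 min reagent.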
NPC1 prom act – activates the NPC1 promoter; Huh7 NPC1 promoter luciferase reporter, 24 h; Potency, µM (series often up to 9.22 µM), without a hit: at the top dose activation, actives largely listed as activators; 320,000 tested, 2.4% active; note: % of control where 0% means no effect; nearly all actives have a fitted effect of over 60% in size
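Huh7 reporter cells (NPC1 promoter driving luciferase) are dosed with compound for 24 h at 37 °C, 5% CO2; luciferase detection reagent is then added and luminescence measured after 10 min at ambient temperature.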
ELG1 genotoxic – inducers of genotoxicity in HEK293T ELG1-luciferase cells; 330,000 tested, 1.3% active; HEK293T ELG1-luciferase reporter, luminescence, 16 h; Potency, µM (series often up to 46 µM), without a hit: top-dose activity change, positive = activation, most hits filed as activators; note: % of control where 0% means no effect; nearly all actives have a fitted effect of over 60% in size
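HEK293T cells expressing luciferase-tagged ELG1 were exposed to compound or DMSO vehicle for 16 hr at 37 °C and 5% CO2. Luciferase activity was then measured with ONE-Glo after 30 min at room temperature.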
SMN2 splice up – SMN2 splice variant enhancement; 210,000 tested, 2.8% active; Potency, µM (highest dose often 46.1 µM), without a hit: at the top dose activity change, positive = activation, usual class: activators; HEK293 SMN2-luciferase splicing reporter, luminescence, 30-36 h; note: % of control where 0% means no effect; nearly all actives have a fitted effect of over 55% in size
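HEK293 cells carry an SMN2 […]–luciferase reporter in which exon 7 inclusion puts luciferase in frame. Cells were plated 10-12 h before compound addition, then incubated 30-36 h at 37C. ONE-Glo luminescence was read; sodium butyrate at 4.5 mM final served as control.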
Luc counter – counter-screen: inhibitors of Kinase-Glo firefly luciferase; Potency, µM (series often up to 38.3 µM), for the others: at the top dose activity change, negative = inhibition, hits mostly inhibitors; Kinase-Glo luciferase, ATP luminescence, 8 min; 200,000 tested, 0.28% active; Q27757; note: % is set by controls: 0 for no effect and ±100 for the full control effect; nearly all actives have a fitted effect of over 60% in size
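Luminescence was the read-out, taken after 8-minute incubation at ambient temperature. Luciferase turned over luciferin with 10 uM ATP in imidazole pH 7.2 buffer containing KCl, MgCl2, Tween 20 and BSA.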
FLuc modulator – firefly luciferase modulation, counter-screen for miR-21 project; P08659; purified FLuc, Km substrates, luminescence inhibition; Potency, µM (titrated, usually from 57.5 µM), without a hit: at the highest dose activity change, negative = inhibition, actives largely listed as inhibitors; 360,000 tested, 6.9% active;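 note: plate controls were vehicle for no effect and reference inhibitor for full effect; nearly all actives have a fitted effect of over 55% in size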
Target sequence (P08659 whole entry, looked up): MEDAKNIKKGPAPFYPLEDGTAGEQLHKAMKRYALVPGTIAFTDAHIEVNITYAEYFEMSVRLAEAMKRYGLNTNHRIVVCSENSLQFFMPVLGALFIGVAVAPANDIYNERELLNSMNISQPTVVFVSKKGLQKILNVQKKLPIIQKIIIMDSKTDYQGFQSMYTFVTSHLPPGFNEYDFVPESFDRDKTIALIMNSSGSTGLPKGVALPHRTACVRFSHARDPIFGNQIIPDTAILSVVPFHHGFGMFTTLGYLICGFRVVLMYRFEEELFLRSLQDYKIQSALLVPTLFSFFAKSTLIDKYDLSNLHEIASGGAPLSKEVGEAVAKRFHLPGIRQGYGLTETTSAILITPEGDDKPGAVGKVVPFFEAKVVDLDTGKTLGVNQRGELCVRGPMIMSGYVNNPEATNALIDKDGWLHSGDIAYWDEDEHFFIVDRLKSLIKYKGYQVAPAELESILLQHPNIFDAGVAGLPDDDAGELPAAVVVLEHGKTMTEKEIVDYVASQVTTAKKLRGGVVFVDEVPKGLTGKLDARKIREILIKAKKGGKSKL
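Biochemical qHTS of compounds, final roughly 60 µM downward over six points, against 10 nM purified firefly luciferase using Km concentrations of substrates (10 uM D-luciferin, 10 uM ATP) in Tris acetate pH 7.5 buffer; luminescence output.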
* hit, by the source's call; ? = inconclusive; / = no result shown; [ ] = remark or other dose. Most compounds without a hit are left out; they make up all but 7.5% or so of the library. Calls come from the whole dose curve; as a rule, active = well fitted curve in the direction sought with a large enough effect; inconclusive = small, poorly fitted or top-dose-only effect, or another doubt; inactive = no such curve, though single readings can be large; an effect the other way counts as inactive or inconclusive. Potency is the fitted concentration of half-maximal effect.

SMILES | Rab9 prom act | NPC1 prom act | ELG1 genotoxic | SMN2 splice up | Luc counter | FLuc modulator
Cc1cc(O)c(C(=O)c2cnc3c(c2)COc2ccccc2-3)cc1Cl | / | / | / | 2% | / | -10%
COc1ccc2ncc3c(-c4ccc(C)c(C)c4)nn(CC(=O)NC4CCCCC4)c3c2c1 | / | / | / | / | / | 5%
O=C(/C=C/c1cn(CC(O)CN2CCCCCC2)c2ccccc12)c1ccccc1 (stereo not drawn) | / | / | / | -1% | / | 0%
CCCCCOc1ccc(CSc2ncn[nH]2)cc1 | 2.5µM* | ? | ? | 11µM* | 1% | 12µM*
Cc1nc(NC(=O)/C=C/c2ccc(F)cc2)sc1C(=O)N(C)C | -5% | 0% | 7% | 27% | 2% | 17µM*
CC1CCc2nc(/C(C#N)=C/c3ccncc3)sc2C1 (stereo not drawn) | 3.2µM* | 2.8µM* | ? | 18µM* | 1% | 9.5µM*
CCCn1c(SCc2nc3ccccc3s2)n[nH]c1=O | 3.5µM* | 20% | 18µM* | ? | -13% | 5.4µM*
COc1ccc(C(=O)NC(=O)NC2(C(Cl)(Cl)Cl)OCCO2)cc1 | 0.25µM* | 0.35µM* | 0.65µM* | 2.2µM* | -8% | 0.95µM*
O=c1oc2cc(OCc3c(F)cccc3Cl)ccc2cc1-c1ccccn1 | -1% | 0% | 1% | -27% | 1% | 1%
COC(=O)Cn1c(C)nc2c(sc3nc(C)cc(C)c32)c1=O | ? | ? | 16µM* | 11µM* | 0% | 12µM*
O=C(NCCc1ccccc1Cl)c1cc2ccccn2n1 | / | / | / | / | / | 12µM*
CCN(CC)c1ccc(NC(=O)CCc2nc3cccnc3n2Cc2cccs2)c(C)c1 | / | / | / | 0% | / | -12%
CN(C)c1ccc(/C=N/NC(=O)CSc2ccccn2)cc1 | ? | 27% | ? | / | / | 12µM*
O=C(c1ccc2c3n(nc2c1)-c1ccccc1CO3)N1CCOCC1 | 1µM* | 1.6µM* | ? | / | / | 4.8µM*
CCN1CCN(Cc2ccc(NC(=O)c3cc(NC(=O)c4cnn(-c5ccccc5)c4N)cc(OC)c3)cc2C(F)(F)F)CC1 | 0% | -1% | -5% | / | / | 17µM*
CCn1c(=O)c(C(=O)Nc2ccc(C(C)=O)cc2)nc2ccccc21 | / | / | / | 28% | / | 15µM*
COC(=O)c1c(NC(=O)c2cccs2)sc2c1CCC(C)C2 (stereo not drawn) | ? | ? | 15% | 15% | 1% | 11µM*
O=C(Nc1ccccc1)c1nc[nH]c1C(=O)O | / | / | / | 0% | / | -14%
CCOc1ccccc1C(=O)Nc1nccs1 | -1% | 1% | 3% | -1% | 1% | -6%
COc1ccc(NC(=O)CSC2=Nc3ccccc3C3=NC(CCC(=O)NCCc4ccccc4)C(=O)N23)c(OC)c1 (stereo not drawn) | / | / | / | / | / | -2%
CCN(C(=O)CSc1nnc(-c2cc3occc3n2C)n1-c1ccccc1C)c1ccccc1 | / | / | / | / | / | -8%
COc1ccccc1OC(=O)CCN1c2ccccc2Sc2ccccc21 | -8% | -4% | 2% | 1% | 0% | 0%
O=C(Nc1ccc2c(c1)OCCO2)c1cccc(C(=O)Nc2ccc3c(c2)OCCO3)c1 | 17%[1.84 µM] | 4µM* | 14% | / | / | 6.7µM*
Cc1cc(/C=C2\C(=N)N3C(SCc4ccccc4)=NSC3=NC2=O)c(C)n1Cc1ccccc1 | -1% | -1% | 0% | -10% | -1% | 21µM*
CCc1ccc(CN(C(=O)c2ccc(OC)cc2)C2CCS(=O)(=O)C2)cc1 (stereo not drawn) | / | / | / | -11% | / | 2%
SMILES | Rab9 prom act | NPC1 prom act | ELG1 genotoxic | SMN2 splice up | Luc counter | FLuc modulator
CCN(Cc1ccncc1)C(=O)c1cc(COc2ccc(OC)cc2Cl)on1 | 2.8µM* | 3.2µM* | ? | / | / | 21µM*
O=[N+]([O-])c1cccc(N/N=C/c2ccc(N3CCOCC3)cc2)c1 | 3.2µM* | 2.8µM* | ? | / | / | 11µM*
CCOC(=O)C1CCN(C(=O)c2cc3cc4ccc(C)cc4nc3o2)CC1 | 0.45µM* | 0.89µM* | ? | / | / | ?
O=C(O)C/C=C\CC(=O)O | / | / | / | -7%[9.22 µM] | -2%[7.66 µM] | /
CN1CCN(/C=N/c2sc3c(c2C#N)CCCCC3)CC1 | 2.2µM* | 2.5µM* | ? | 16µM* | -2% | 12µM*
CC(C)CSC1=NSC2=NC(=O)/C(=C\c3coc4ccccc4c3=O)C(=N)N12 | -1% | 1% | 0% | 21% | 0% | 17µM*
COc1ccc(Cc2nc3ccc(C(=O)NCc4cc(Br)ccc4OC)cc3o2)cc1 | / | / | / | / | / | -1%
COC(=O)C1C2CC3c4[nH]c5cc(OC)ccc5c4CCN3CC2CC(OC(=O)c2cc(OC)c(OC)c(OC)c2)C1OC (stereo not drawn) | / | / | / | / | -1% | /
Nc1ccc(O)c2c1C(=O)c1ccccc1C2=O | 1% | 1% | 1% | -64% | 13µM* | ?
Cc1ccc(NC2=Nc3ccccc3CC2)cc1 | 0.4µM* | 0.4µM* | 0.73µM* | 12% | -14% | 1.9µM*
CC1=C(C(N)=O)C(c2ccc(C(C)C)cc2)n2nc(SCc3ccccc3F)nc2N1 (stereo not drawn) | / | / | / | 11% | / | 0%
CCOc1cc(-c2cc(C(=O)O)c3c(-c4ccccc4)[nH]nc3n2)ccc1O | / | / | / | 5% | / | ?
COC(=O)Cn1ncc2c3ccccc3n(Cc3ccccc3)c2c1=O | -4% | -1% | -7% | 6% | 21% | -1%
Cc1cccc(NC(=O)C(=O)NCC2CCCO2)c1 (stereo not drawn) | 0.71µM* | 2.5µM* | ? | / | -9% | 21µM*
O=[N+]([O-])c1cc(/C=N/O)ccc1Oc1ccccc1Cl | -4%[1.84 µM] | 9% | ? | 1% | 1% | 19µM*
CC(C)c1c(C(=O)N/N=C/c2ccsc2)nnn1-c1nonc1N | -1% | -8% | 4% | / | / | 21µM*
CCOc1ccc(CNC(=O)CSc2nnc(C)c3c(C)n(-c4ccccc4)nc23)cc1 | / | / | / | / | / | -1%
COc1cccc(CNC(=O)Cc2ccc(NC(=O)C3=C(C)OCCS3)cc2)c1 | 3.2µM* | ? | ? | / | / | 1.9µM*
COc1ccccc1CNC(=O)c1ccc2c(c1)CCN2S(=O)(=O)c1ccc(Cl)cc1 | / | / | / | -14% | / | -2%
COc1ccc(N2Cc3cccc(C(=O)Nc4ccc(F)cc4)c3C2=O)cc1 | / | / | / | -13% | / | 2%
CC(C)(C)c1ccc(C(=O)NCC(=O)N/N=C/c2ccccc2OCC(=O)O)cc1 | 0% | 0% | 5% | 6% | 1% | 17µM*
COc1ccc(N=Cc2nc(-c3ccco3)oc2O)cc1 | 0% | 2% | 11% | 22% | 3% | 8.5µM*
COc1cc(C)ccc1OCCSc1nc2ccc(NC(=O)c3cccs3)cc2s1 | / | / | / | / | / | -3%
Cc1c(N=Cc2ccc(-c3ccc(Cl)cc3)o2)c(=O)n(-c2ccccc2)n1C | 4% | -4% | 6% | -34% | -7% | 9.5µM*
Cc1ccc(-c2cc(C(=O)NCC3CCCO3)no2)cc1 (stereo not drawn) | 2.8µM* | 2.5µM* | ? | 10µM* | 0% | -17%[2.3 µM]
CN1C(=O)c2ccc(C(=O)Nc3ccc4c(c3)OCO4)cc2C1=O | 12% | 15% | ? | / | / | 2.4µM*
COc1cc(OC)c(NC(=O)c2csc3c2CCC(C)C3)cc1Cl (stereo not drawn) | / | / | / | 16% | / | ?

Screens from PubChem BioAssay.
